From PubChem BioAssay (NCI)
Values joined by “and” are separate entries in the source; they are usually repeats but may differ in a detail not shown here. Equal entries are not always repeated. Compounds without any hit were thinned out: in the full panel of roughly 83,000, 20% have a hit.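 Cells were grown in 96-well plates and exposed to the test compound at a single concentration for 48 hours; results are reported as percent growth, with values below 10 considered active.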 Active and inactive are the calls of the source.

Columns and labels:
Assay in all cases: NCI-60 one-dose screen, 48 h (100 = growth as untreated, 0 = no growth, -100 = all killed)
OVCAR-8 ovarian = conditions: 10 µM unless noted
OVCAR-5 ovarian = conditions: 10 µM unless noted
SK-OV-3 ovarian = conditions: 10 µM unless noted
IGROV1 ovarian = conditions: 10 µM unless noted
OVCAR-3 ovarian = conditions: 10 µM unless noted
NCI/ADR-RES ovarian = conditions: 10 µM unless noted
T-47D breast = conditions: 10 µM unless noted
BT-549 breast = conditions: 10 µM unless noted
MDA-MB-435 melanoma = conditions: 10 µM unless noted
SW-620 colon = conditions: 10 µM unless noted
MCF7 breast = system: MCF7 breast
HCT-116 colon = conditions: 10 µM unless noted
HCC-2998 colon = conditions: 10 µM unless noted
RPMI-8226 leukemia = conditions: 10 µM unless noted
OVCAR-4 ovarian = conditions: 10 µM unless noted
KM12 colon = conditions: 10 µM unless noted
HS 578T breast = conditions: 10 µM unless noted

Row | SMILES | growth (OVCAR-8 ovarian) | growth (OVCAR-5 ovarian) | growth (SK-OV-3 ovarian) | growth (IGROV1 ovarian) | growth (OVCAR-3 ovarian) | growth (NCI/ADR-RES ovarian) | growth (T-47D breast) | growth (BT-549 breast) | growth (MDA-MB-435 melanoma) | growth (SW-620 colon) | growth (MCF7 breast; 10 µM unless noted) | growth (HCT-116 colon) | growth (HCC-2998 colon) | growth (RPMI-8226 leukemia) | growth (OVCAR-4 ovarian) | growth (KM12 colon) | growth (HS 578T breast) | growth (MCF7 breast; 10 µM) | growth (MCF7 breast; 100 µM)
1 | Cc1cc(-c2ccc(N=Nc3ccc4c(S(=O)(=O)O)cc(S(=O)(=O)O)c(N)c4c3O)c(C)c2)ccc1N=Nc1ccc2c(S(=O)(=O)O)cc(S(=O)(=O)O)c(N)c2c1O | 101% (inactive) | 90.2% (inactive) | 102% (inactive) | 78.5% (inactive) | 95.5% (inactive) | 103% (inactive) | 93.1% (inactive) | 86.1% (inactive) | 98.5% (inactive) | 110% (inactive) | 103% (inactive) | 85.8% (inactive) | 117% (inactive) | – | – | – | – | – | –
2 | CN(C)c1ccc(/C=C\C(=O)c2ccccc2)cc1 | 102% (inactive) and 93.9% (inactive) and 92.6% (inactive) | 106% (inactive) and 110% (inactive) and 99% (inactive) | 92.3% (inactive) and 104% (inactive) | 80.5% (inactive) and 91.3% (inactive) and 80.3% (inactive) | 81.4% (inactive) and 76.2% (inactive) and 78.5% (inactive) | 88.2% (inactive) and 85.5% (inactive) and 93.1% (inactive) | 85.2% (inactive) and 89.3% (inactive) | 76.5% (inactive) and 77.6% (inactive) and 73.7% (inactive) | 85.3% (inactive) and 38% (inactive) and 25.1% (inactive) | 64.2% (inactive) and 61.3% (inactive) and 66.4% (inactive) | 50.2% (inactive) and 39.2% (inactive) and 45% (inactive) | 75.9% (inactive) and 94.2% (inactive) and 59.2% (inactive) | 97.1% (inactive) and 88.3% (inactive) and 100% (inactive) | 72.7% (inactive) and 76.8% (inactive) and 69.6% (inactive) | 105% (inactive) and 109% (inactive) and 104% (inactive) | 51.5% (inactive) and 50.1% (inactive) and 57.5% (inactive) | – | – | –
3 | O=c1[nH]cnc2c1ncn2C1OC(CO)C(O)C1O (stereo not given) | 106% (inactive) and 100% (inactive) and 103% (inactive) | 116% (inactive) and 114% (inactive) and 96.5% (inactive) | 95.7% (inactive) and 104% (inactive) and 105% (inactive) | 118% (inactive) and 133% (inactive) and 64.6% (inactive) | 113% (inactive) and 111% (inactive) and 107% (inactive) | 99.5% (inactive) and 105% (inactive) and 102% (inactive) | 103% (inactive) and 107% (inactive) and 90.2% (inactive) | 103% (inactive) and 123% (inactive) and 109% (inactive) | 121% (inactive) and 98.7% (inactive) and 90.2% (inactive) | 107% (inactive) and 113% (inactive) and 89.7% (inactive) | 100% (inactive) and 96.8% (inactive) and 95.6% (inactive) | 102% (inactive) and 116% (inactive) and 92.9% (inactive) | 102% (inactive) and 113% (inactive) and 127% (inactive) | 101% (inactive) and 93.6% (inactive) and 96.5% (inactive) | 126% (inactive) and 118% (inactive) and 117% (inactive) | – | – | – | –
4 | O=C1OC(C(O)C(O)CO)C(O)=C1O (stereo not given) | 102% (inactive) and 105% (inactive) | 94.6% (inactive) and 96.4% (inactive) | 114% (inactive) and 92.9% (inactive) | 111% (inactive) | 115% (inactive) and 109% (inactive) | 95% (inactive) and 102% (inactive) | 103% (inactive) and 83.1% (inactive) | 106% (inactive) | 114% (inactive) and 109% (inactive) | 117% (inactive) and 105% (inactive) | 98.9% (inactive) and 97.4% (inactive) | 100% (inactive) and 92.8% (inactive) | -23.7% (active) and 98.9% (inactive) | 98.1% (inactive) and 105% (inactive) | 106% (inactive) and 112% (inactive) | 109% (inactive) and 103% (inactive) | 120% (inactive) and 119% (inactive) | – | –
5 | CCc1cc(C)cc(O)c1 | 105% (inactive) | 106% (inactive) | 102% (inactive) | 92% (inactive) | 126% (inactive) | 111% (inactive) | 102% (inactive) | – | 113% (inactive) | 107% (inactive) | 98.3% (inactive) | 98.2% (inactive) | 104% (inactive) | 106% (inactive) | 112% (inactive) | 114% (inactive) | – | – | –
6 | CCCCOC(=O)/C=C\C(=O)NC(N)=O | 71.1% (inactive) | 93.1% (inactive) | 111% (inactive) | 74.1% (inactive) | 87.7% (inactive) | 90.8% (inactive) | 60.4% (inactive) | 63.5% (inactive) | 99.4% (inactive) | 57.1% (inactive) | 81.1% (inactive) | 80.1% (inactive) | 108% (inactive) | 39.5% (inactive) | 93.4% (inactive) | 106% (inactive) | 99.1% (inactive) | – | –
7 | CC1CCC(C(C)C)C(NNC(N)=O)C1 (stereo not given) | 100% (inactive) | 131% (inactive) | 109% (inactive) | 110% (inactive) | 103% (inactive) | 105% (inactive) | – | – | 101% (inactive) | 98% (inactive) | 100% (inactive) | 99.5% (inactive) | 91.8% (inactive) | 98.5% (inactive) | 111% (inactive) | 94% (inactive) | – | – | –
8 | CCCCNc1ccc(Nc2ccccc2)cc1 | 74.2% (inactive) | 103% (inactive) | – | 58.7% (inactive) | 66% (inactive) | 86.4% (inactive) | 34% (inactive) | 49.7% (inactive) | 71.8% (inactive) | 84.3% (inactive) | 67.3% (inactive) | 47.9% (inactive) | 92% (inactive) | -25% (active) | 39% (inactive) | 66% (inactive) | 105% (inactive) | – | –
9 | COc1ccc2cc1Oc1ccc(cc1)C[C@H]1c3cc(c(OC)cc3CCN1C)Oc1c(OC)c(OC)cc3c1[C@H](C2)N(C)CC3 | – | 72.3% (inactive) | 110% (inactive) | – | 70.4% (inactive) | 56.8% (inactive) | 93.1% (inactive) | 28.5% (inactive) | 24.7% (inactive) | 40.1% (inactive) | – | 14% (inactive) | 0.135% (active) | -31.2% (active) | – | – | – | 52.7% (inactive) | 98.3% (inactive) and 67.5% (inactive)
10 | Cc1ccc(S(=O)(=O)c2ccccc2)cc1 | 55.1% (inactive) | 80.1% (inactive) | 29.5% (inactive) | 45.4% (inactive) | -38.9% (active) | 21.1% (inactive) | 49.7% (inactive) | 36.6% (inactive) | -49.8% (active) | 11.6% (inactive) | 20.9% (inactive) | 18.8% (inactive) | 51.6% (inactive) | 49% (inactive) | 71.1% (inactive) | 25.5% (inactive) | – | – | –
11 | Brc1ccc(SSc2ccc(Br)cc2)cc1 | 83.9% (inactive) | 90.8% (inactive) | 110% (inactive) | 29.3% (inactive) | 85.4% (inactive) | 66.2% (inactive) | – | 29.4% (inactive) | 82.6% (inactive) | 84.2% (inactive) | 59.7% (inactive) | 56.6% (inactive) | 93.5% (inactive) | 35.6% (inactive) | 91.2% (inactive) | 57.4% (inactive) | 96.9% (inactive) | – | –
12 | CCCCOc1ccc(Nc2cc(Cl)ccc2C(=O)O)cn1 | 111% (inactive) and 94.6% (inactive) | 110% (inactive) and 101% (inactive) | 108% (inactive) | 42.5% (inactive) and 104% (inactive) | 111% (inactive) and 106% (inactive) | 90.4% (inactive) and 97.4% (inactive) | 92.6% (inactive) and 92.3% (inactive) | 101% (inactive) and 100% (inactive) | 105% (inactive) and 107% (inactive) | 103% (inactive) and 101% (inactive) | 99.5% (inactive) and 107% (inactive) | 93.7% (inactive) and 92.4% (inactive) | 95.4% (inactive) | 57.8% (inactive) and 93.2% (inactive) | 92.4% (inactive) | 118% (inactive) and 103% (inactive) | 95.3% (inactive) and 99.2% (inactive) | – | –
